# Test system: VDR:RXRa (NR concentration 270 nM, RXRa partner concentration 90 nM)
# Assay: PBM binding z-score (relative to random genomic background probes); higher = stronger binding; sequences stand for … in GC…GCGATTGACAGCGTAGAATGAAGG
# Protocol: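 Protein-binding microarray (Agilent 4x180K custom design, double-stranded 60-nt probes: 5' GC cap, 34-nt variable region, 24-nt constant primer region; full probe sequence given). Purified or IVT nuclear receptor:RXRα heterodimers (3:1 NR:RXRα, mostly 270:90 nM) or homodimers were incubated for 1 h in PBS with 2% milk and no ligand, then detected with Alexa488 antibodies. Fluorescence from o1-orientation probes (~5 replicates averaged) was converted to z-scores against 500 random hg19 background probes. Variable regions are seed direct-repeat (DR0–DR5) sites, all their single-nucleotide variants and half-site ablations.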
row,Sequence,PBM binding z-score
1,ATACGTAGGTTATCGGGTCATTCAGTTTGCGCAT,5.06
2,CCTACTGGGCCAAAGGTCATTGACTCCAATGCTC,4.58
3,AGATTGAGGTTACCAAAGATCAGGGAAACGCTTG,1.39
4,CCGAGTAGGTTACGAGGGGGCATGCAGTGCGAAT,4.63
5,CTATGTAGGTTAAGGTGGTCATTCAGTTTGAAAG,2.29
6,CTATGTAGGTTAATGGGGTCATTCAGTTTGAAAG,7.83
7,CGAACTAGGTCAAAGTACAGTGAAAGGCGACGTA,1.84
8,CGTCCAAGGTCAACGCTAGGTCAGTGAAAGCATT,5.09
9,ATCCAAAGGTCGAGGTGAGTATAGAGAAAGGGAA,3.05
10,CCTCGGAGGTCAGAAGGTCAGAGCTGTCCGCTTT,4.38
11,GGAACGAGGGCAAAGGTGATAGCATCTGTCGACG,1.92
12,CTATGTAGGTTAAGGGGGTCATTTAGTTTGAAAG,7.32
13,CTGTGTAGGTTAAGGGGGTCATTCAGTTTGAAAG,7.46
14,CGAACTAGGTCACCAGGACAGCGAAGAGGTTGGA,1.88
15,CCGAGTAGGATACGAGGGGGCATTCAGTGCGAAT,3.32
16,TCGAGTAGGGTACGGGGGCATTCAGGGATGAAGA,3.64
17,CCGAGTAGGTTACGAGGGCGCATTCAGTGCGAAT,0.78
18,CGAACTAGGTGACCAGGACAGTGAAGAGGTTGGA,0.673
19,CCTTACGGGTCAGTGACAGGTTATAGCATTTGGA,2.49
20,CAAACTAGGTCACAGAGGTCAAACTCCGTGCGTA,8.03

row,Sequence,PBM binding z-score
1,TCGAGTAGGTTACGGGGGCATTCAAGGATGAAGA,3.74
2,ATCGAAAGGTCGTGACGTGAGTATACAGAAAGGC,3.03
3,CATACAGGGTCATCTAGGCCAGAGTAGGGACGGC,5.26
4,CGAACTAGGTCAAATGACAGTGAAAGGCGACGTA,1.63
5,CTATGTATGTTAAGGGGGTCATTCAGTTTGAAAG,6.64
6,CGATCTAGGTCACCAGGACAGTGAAGAGGTTGGA,1.76
7,ATCGAAGGGTCGAAGGTGAGTATACCCACCCGAA,1.66
8,CGTCCAAGGGCAATGCTAGGTCAGTGAAAGCATT,0.893
9,CCTGCTAGTTCATGGTCAGCTAATCTACAGTATG,0.708
10,CCGAGTAGGTTACGAGGGGGCATTCACTGCGAAT,4.98
11,CGTACTAGGTCACCAGGACAGTGAAGAGGTTGGA,1.93
12,AGAATGAGGTTACCAAAGATCAGTGAAACGCTTG,1.45
13,CTTTACGGGTCAAGGTTATAGCACGGGTGGTACG,3.8
14,CCGAGTAGGTTACGAGGGGGCATCCAGTGCGAAT,4.75
15,CTATGTAGGTTAAGGGGGTCAATCAGTTTGAAAG,7.09
16,CCTACTGGGCCAATGTCATTGATCAGTCAAAGCA,-0.366
17,TCGAGTAGGTTACGGTGGCATTCAGGGATGAAGA,0.16
18,CGTCCAAGGGCAGCAGGTCAGTGAAAGCGACGTG,0.17
19,CCCACTGGGCCATTCAGAGGTCATTGATCATATG,4.02
20,TTACCAAGGTGAAAGGTCATTGATGCACGCCTTG,5.41

# From the supplement of paper PMC6555819
